Data published in PubChem BioAssay (NCATS).
Inconclusive results are not listed. Entries that show only a call come without a potency. A number with no mark means an inactive call. Calls of active or inactive are those of the source. Unless noted, calls come from the whole dose curve; as a rule, active = well fitted curve in the direction sought with a large enough effect; inconclusive = small, poorly fitted or top-dose-only effect, or another doubt; inactive = no such curve, though single readings can be large; an effect the other way counts as inactive or inconclusive.

What was measured:
[1] = Cell Viability qHTS for small molecule stabilizers of the endoplasmic reticulum resident proteome (AID 1508629); settings: cell viability counter-screen, 100 nM thapsigargin for final 4 h;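 note: human SH-SY5Y neuroblastoma cells carrying the GLuc-SERCaMP reporter; compound exposure about 46 h in total before the viability read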
[2] = biological target: Cytochrome P450 3A4 (Homo sapiens) (UniProt P08684); experiment: Cytochrome P450 family 3 subfamily A member 4 (CYP3A4) small molecule antagonists: luciferase qHTS assay (AID 1645841; active = well fitted curve in the direction sought with a large enough effect in the repeat runs; an effect the other way counts as inactive or inconclusive; note: nearly all actives have a fitted effect of over 45% in size); settings: P450-Glo CYP3A4 enzyme assay, luciferin luminescence; series mostly up to 57.4 µM
Procedure, shortened: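 Luminescent CYP3A4 activity readout: compounds plus enzyme-substrate mix 10 min at room temperature, reaction started with NADPH regenerating system for 1 h, stopped with detection reagent, read after 20 min. Ketoconazole served as control.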

[3] = Confirmatory qHTS for small molecule stabilizers of the endoplasmic reticulum resident proteome: Secreted ER Calcium Modulated Protein (SERCaMP) assay (AID 1508628); settings: SERCaMP secreted luciferase ER calcium/proteostasis reporter; series mostly up to 76.3 µM; note: potency is the fitted concentration of half-maximal effect; nearly all actives have a fitted effect of over 40% in size
Procedure, shortened: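 We seeded SH-SY5Y-GLuc-SERCaMP cells, added compounds (three concentrations in the primary run, eleven up to 76.6 uM in confirmation), incubated 16 h, depleted ER calcium with thapsigargin, and read luciferase 4 h later.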

[4] = biological target: Calcium and integrin-binding protein 1 (Homo sapiens) (UniProt Q99828); experiment: Primary qHTS for Identification of Calcium Integrin Binding Protein 1 (CIB1) Competitor (AID 1508620); settings: CIB1-GST / FITC-alphaIIb peptide fluorescence polarization; series mostly up to 57.7 µM;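 note: GST tagged CIB1 binding a fluorescein labelled alphaIIb integrin peptide tracer; top concentration of the series differs between compounds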
Procedure, shortened: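 CIB1-GST (1 uM final) and compound incubated 15 min at room temperature before adding FITC-alphaIIb peptide tracer (100 nM final). Competition for binding read by fluorescence polarization (ex 480, em 540) after another 15 min at room temperature.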

[5] = Primary qHTS for small molecule stabilizers of the endoplasmic reticulum resident proteome: Secreted ER Calcium Modulated Protein (SERCaMP) assay (AID 1508630); settings: SH-SY5Y GLuc-SERCaMP (Gaussia luciferase released on ER calcium loss) secretion, thapsigargin, luminescence; series mostly up to 38.4 µM
Procedure, shortened: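 GLuc-SERCaMP-expressing SH-SY5Y cells, pretreated 16 h with compound, are challenged with thapsigargin to empty ER calcium stores; after 4 h, coelenterazine is added directly to the medium and luminescence is imaged.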

Sequence of Calcium and integrin-binding protein 1 (Homo sapiens) (Q99828 whole entry, looked up): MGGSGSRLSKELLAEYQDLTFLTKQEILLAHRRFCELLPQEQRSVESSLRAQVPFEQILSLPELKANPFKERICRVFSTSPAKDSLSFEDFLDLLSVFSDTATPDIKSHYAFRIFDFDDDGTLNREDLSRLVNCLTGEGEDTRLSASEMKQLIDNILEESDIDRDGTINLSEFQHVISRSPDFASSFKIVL
Sequence of Cytochrome P450 3A4 (Homo sapiens) (P08684 whole entry, looked up): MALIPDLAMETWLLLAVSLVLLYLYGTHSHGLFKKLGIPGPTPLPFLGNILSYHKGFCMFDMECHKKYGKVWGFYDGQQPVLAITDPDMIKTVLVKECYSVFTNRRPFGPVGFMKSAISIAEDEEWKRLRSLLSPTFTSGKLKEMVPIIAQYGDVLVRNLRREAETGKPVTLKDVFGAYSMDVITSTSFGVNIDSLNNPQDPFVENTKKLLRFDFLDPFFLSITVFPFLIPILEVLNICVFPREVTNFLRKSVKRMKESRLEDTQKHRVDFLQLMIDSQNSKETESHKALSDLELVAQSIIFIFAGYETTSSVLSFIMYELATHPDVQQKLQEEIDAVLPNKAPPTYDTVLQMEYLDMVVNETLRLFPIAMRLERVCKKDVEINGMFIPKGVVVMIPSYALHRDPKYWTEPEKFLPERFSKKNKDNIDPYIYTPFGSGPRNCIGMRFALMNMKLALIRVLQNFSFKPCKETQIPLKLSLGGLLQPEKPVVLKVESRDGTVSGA

CC1=C(/C=C/C(C)=C/C=C/C(C)=C/C(=O)Nc2ccc(O)cc2)C(C)(C)CCC1
max response [1]: 14.9%

O=C1NCC2(CCN(CCc3ccccc3)CC2)O1
outcome [2]: inactive

O=C1c2ccccc2-[n+]2ccc3c([nH]c4ccccc43)c21
Potency [3]: 20 µM (active)

Cc1ccc(/C=N/NC(=O)c2ccccc2Oc2ccccc2)o1
Potency [4]: inactive | Potency [5]: inactive

CC(=O)O[C@]1(C(C)=O)CC[C@@H]2[C@@H]3C[C@H](C)C4=CC(=O)CC[C@]4(C)[C@H]3CC[C@@]21C
Potency [4]: inactive | Potency [5]: inactive

OC[C@H]1O[C@@H](Oc2cc(O)cc(C=Cc3ccc(O)cc3)c2)[C@H](O)[C@@H](O)[C@H]1O
Potency [4]: inactive | Potency [5]: inactive

NC1=N[C@@]2(c3cc(NC(=O)c4ccc(F)cn4)ccc3F)COC[C@@H]2CS1
Potency [4]: inactive | Potency [5]: inactive

C[C@H]1[C@H](NC(=O)C(=NOC(C)(C)C(=O)O)c2csc(N)n2)C(=O)N1S(=O)(=O)O
Potency [4]: inactive | Potency [5]: inactive

CC[C@@H]1C=C(C)C[C@H](C)C[C@H](OC)[C@H]2O[C@@](O)(C(=O)C(=O)N3CCCC[C@@H]3C(=O)O[C@H](C(C)=C[C@@H]3CC[C@H](Cl)[C@H](OC)C3)[C@H](C)[C@@H](O)CC1=O)[C@H](C)C[C@H]2OC
Potency [4]: inactive | Potency [5]: inactive

CC(C)(C)NC(=O)Nc1cccc(Nc2ncc(F)c(NC(C)(C)CO)n2)c1
Potency [4]: inactive | Potency [5]: inactive

OC[C@H]1O[C@@H](n2cnc3c2NC=NC[C@@H]3O)C[C@H]1O
Potency [4]: inactive | Potency [5]: inactive

O=C(NOCC(O)CO)c1cc(Br)c(F)c(F)c1Nc1ccc(I)cc1F (stereo unspecified)
Potency [4]: inactive | Potency [5]: inactive
